A selection: hits, their analogues and other compounds. The true share with any hit is near 18%.
DT40 TDP1 CPT – growth inhibition of DT40 Tdp1-/-;hTDP1 cells with camptothecin (screen for TDP1 inhibitors); Potency, µM (series often up to 46.2 µM), actives largely listed as inhibitors; hit rate 12% among 420,000; chicken DT40 Tdp1-/-;hTDP1 cells + 20 nM CPT, ATP luminescence, 48 h; note: nearly all actives have a fitted effect of over 55% in size
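Cell growth measured by CellTiter-Glo luminescence after a minimum 48 h, 37 C compound exposure with 20 nM CPT in Tdp1-knockout DT40 cells stably expressing hTDP1, seeded 400/well; qHTS titration format.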
TGFb SMAD3 inh – blocks TGF-b signaling; HepG2 CAGA-GFP TGF-b/SMAD3 reporter, GFP fluorescence, 18 h; TGF-beta stimulated, 500 pg/mL final; Potency, µM (series often up to 46.1 µM), hits mostly inhibitors; hit rate 1.2% among 410,000; note: nearly all actives have a fitted effect of over 65% in size
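HEPG2 CAGA-GFP, 1000 cells/well; 2 h settle, 37 C; cpd via pin tool; TGF-b 500 pg/mL final; 18 h, 37 C; GFP imaging ex488/em500-530; %Activity normalised to -TGF-b and +DMSO controls; CRC fit, curve class.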
IL1B secr inh – inhibitors of inflammasome signaling (IL-1 beta secretion); THP-1 LPS/ATP IL-1B secretion, AlphaLISA, 16 h; hits give low values; activity change, % at 57.5 µM; hit rate 4.7% among 360,000; AID 743279; in the data active = activity change below about -50%; inconclusive = mostly about -30% to -49%
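Secreted IL-1B measured by AlphaLISA bead assay after 16 h compound exposure of THP-1 cells; compounds (final up to 57.5 uM) added 1 h before LPS (250 ng/mL) and ATP (1.25 mM) stimulation; lower signal means less secretion.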
TDP1 cell noCPT – qHTS for Inhibitors of human tyrosyl-DNA phosphodiesterase 1 (TDP1): qHTS in cells in absence of CPT; AID 686978, 2013; DT40 Tdp1-/- hTDP1 cells, no CPT, ATP luminescence, 48 h; Potency, µM (doses to about 46.2 µM), hits mostly inhibitors; hit rate 15% among 420,000; note: nearly all actives have a fitted effect of over 55% in size
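Chicken DT40 Tdp1-/- cells stably complemented with human TDP1 were seeded at 400 cells/well with DMSO in place of 20 nM camptothecin. After compound pinning, cells grew at least 48 hr at 37 °C; viability read by CellTiter-Glo luminescence.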
TDP1 block – TDP1 (human) enzyme inhibition; Q9NUW8; recombinant TDP1, AlphaScreen DNA substrate cleavage; Potency, µM (titrated, usually from 130 µM), usual class: inhibitors; hit rate 0.28% among 350,000; note: nearly all actives have a fitted effect of over 40% in size
Target sequence (Q9NUW8 whole entry, looked up): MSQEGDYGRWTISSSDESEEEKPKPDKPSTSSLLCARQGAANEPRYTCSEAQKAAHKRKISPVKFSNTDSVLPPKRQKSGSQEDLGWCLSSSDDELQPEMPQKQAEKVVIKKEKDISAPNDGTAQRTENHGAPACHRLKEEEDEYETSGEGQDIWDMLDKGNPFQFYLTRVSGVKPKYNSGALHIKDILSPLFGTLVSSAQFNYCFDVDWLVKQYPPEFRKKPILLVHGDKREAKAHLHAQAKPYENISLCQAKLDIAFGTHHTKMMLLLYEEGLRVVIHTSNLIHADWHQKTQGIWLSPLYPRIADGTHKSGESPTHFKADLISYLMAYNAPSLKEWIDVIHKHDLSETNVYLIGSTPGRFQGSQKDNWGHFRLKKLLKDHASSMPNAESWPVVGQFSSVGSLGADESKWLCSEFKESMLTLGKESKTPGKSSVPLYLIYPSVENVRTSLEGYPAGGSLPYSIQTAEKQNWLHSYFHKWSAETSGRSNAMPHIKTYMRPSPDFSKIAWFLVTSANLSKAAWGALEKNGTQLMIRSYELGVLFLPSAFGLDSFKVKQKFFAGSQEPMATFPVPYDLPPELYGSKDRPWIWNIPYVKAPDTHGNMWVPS
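Steps: enzyme plus compound, 15 min RT; add biotin/phosphotyrosine-FITC oligonucleotide (15 nM final), react 5 min; add donor/acceptor beads (10 ug/ml final), 10 min; read AlphaScreen. Tdp1 at 1 nM final.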
HepG2 viability – kills HepG2 cells in TGF-b inhibitor counter-screen | HepG2 CAGA-GFP viability, ATP luminescence, 18 h | Potency, µM (series often up to 46.1 µM), actives largely listed as cytotoxic | hit rate 0.76% among 410,000 | AID 588856
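CellTiter-Glo luminescence gave cytotoxicity after 18 hours at 37 degrees C. The cells were HepG2 CAGA-GFP in 1% FBS DMEM, stimulated with 500 pg/mL TGF-beta after compound addition. %Activity was normalised to no-cell wells (complete cell-killing) and DMSO (no toxicity), and curves were fitted and classified.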
A number is an active result; n = inactive; u = inconclusive; x = no result given; [ ] = another dose, or the depositor's remark. Unless noted, calls come from the whole dose curve; as a rule, active = well fitted curve in the direction sought with a large enough effect; inconclusive = small, poorly fitted or top-dose-only effect, or another doubt; inactive = no such curve, though single readings can be large; an effect the other way counts as inactive or inconclusive.

SMILES	DT40 TDP1 CPT	TGFb SMAD3 inh	IL1B secr inh	TDP1 cell noCPT	TDP1 block	HepG2 viability
COC(=O)c1ccc(NC(=O)C2C3C=CC(C3)C2C(=O)O)cc1 (configuration not stated)	n	n	n	n	x	n
COc1ccc(NC(=O)Nc2ccccc2C(N)=O)cc1	n	n	n	n	n	n
Cc1cc(C)n2nc3nc(N4CCCCC4)nc(-c4ccco4)c3c2n1	15µM	n	n	21µM	n	n
CC[C@@H]1O[C@]2(C=C[C@@H]1C)C[C@H]1C[C@H](CC=C(C)[C@@H](O[C@@H]3C[C@H](OC)[C@H](O[C@@H]4C[C@H](OC)[C@H](O)[C@H](C)O4)[C@H](C)O3)[C@@H](C)C=CC=C3CO[C@@H]4[C@@H](O)C(C)=C[C@@H](C(=O)O1)[C@]34O)O2	x	x	x	x	n	x
CNc1ccc(-c2cccc([N+](=O)[O-])c2)cn1	u	n	n	u	x	n
COCCCN1C(=O)c2oc3ccccc3c(=O)c2C12C(=O)N(C)c1ccccc12 (configuration not stated)	n	n	x	n	n	n
[N-]=[N+]=NCC1OC(n2cnc3c(=O)[nH]c(N)nc32)C(O)C1O (configuration not stated)	n	x	x	n	n	x
COc1ccc(Nc2nc(-c3cccc([N+](=O)[O-])c3)nc3ccccc23)cc1	u	n	n	15µM	n	n
Cc1cccc2cc(CN(Cc3ccc(F)cc3)C(=O)C(F)(F)F)c3nnnn3c12	n	n	n	u	n	n
O=C(O)CCc1nc(-c2ccccc2Cl)no1	n	n	n	n	n	n
Cc1cc(C(=O)CSc2nc3ccccc3[nH]2)c(C)n1Cc1ccco1	8.2µM	u	n	5.8µM	n	n
COCCNC(=O)c1cccc(OC2CCN(Cc3ccccc3C)CC2)c1	n	n	n	n	x	n
CCSc1nnc2c(n1)OC(c1ccc(OC)cc1OC)N(C(C)=O)c1ccccc1-2 (configuration not stated)	n	n	x	u	x	n
O=C(Nc1cc(Cl)cc(Cl)c1)c1ccc(F)c(S(=O)(=O)NC2CCCCC2)c1	u	u	x	u	n	n
Cc1ccccc1S(=O)Cc1ccc(C(=O)NC2CCCCCC2)o1 (configuration not stated)	18.4µM	u	x	u	n	n
COC(=O)[C@H](COC(C)(C)C)NC(=O)O[C@@H]1C(=O)c2cc(OC)ccc2O[C@H]1c1ccc(OC)c(Br)c1	x	x	x	x	n	x
COc1cc(/C=C(\C#N)C(=O)NCC2CCCO2)ccc1O (configuration not stated)	n	n	n	n	n[12.3 µM]	n
Cc1cc(F)ccc1NC(=O)CCn1nc(C)c(S(=O)(=O)N2CCCCC2)c1C	n	n	x	n	n	n
CN(C(=O)COC(=O)c1ccccc1SCC(=O)N1CCCC1)C1(C#N)CCCCC1	n	n	n	n	n	n
O=C(O)Cn1nc(N2CCN(c3ccccc3)CC2)ccc1=O	n	n	x	n	n	n
COc1ccc(C2C(C#N)=C(N)N(c3sc4c(c3C#N)CCCC4)C3=C2C(=O)CC(C)(C)C3)cc1OC (configuration not stated)	18µM	n	n	u	n	n
CCCCCCCCCCCCN1C/C(=C\C(=O)OCC)c2cc(C(F)(F)F)ccc2S1(=O)=O	u	n	n	u	x	n
Cc1ccc(C)c(Nc2nnc(-c3ccc(C)c(S(=O)(=O)NCC4CCCO4)c3)c3ccccc23)c1 (configuration not stated)	18µM	u	x	5.2µM	x	n
COc1ccc(C(=O)OCC(=O)Nc2c(C)n(C)n(-c3ccccc3)c2=O)cc1	n	n	n	n	n	n
COc1ccc(-c2noc(CCC(=O)N3CCN(c4cccc(Cl)c4)CC3)n2)cc1	u	n	n	23µM	n	n
SMILES	DT40 TDP1 CPT	TGFb SMAD3 inh	IL1B secr inh	TDP1 cell noCPT	TDP1 block	HepG2 viability
O=C(c1c[nH]c(C(=O)C(Cl)(Cl)Cl)c1)c1ccc(F)cc1Cl	u	n	-63	13µM	n	n
O=C1CS(=O)(=O)C2(C(=O)N(Cc3ccccc3Cl)c3ccccc32)N1c1ccc(F)cc1 (configuration not stated)	14.6µM	n	x	16.4µM	n	n
O=C(NC(=O)N1CCN(c2ccc([N+](=O)[O-])cn2)CC1)c1c(Cl)cccc1Cl	9.2µM	n	x	u	x	n
CCC1=C2CC[C@H]3C(=O)NC(=O)[C@H]3[C@H]2[C@@]2(C)C(=O)N(CC3CC3)C(=O)N2C1=O	x	x	x	x	n	x
COc1cc(CN(C(=O)COc2ccc(C)c(C)c2)c2ccccn2)cc(OC)c1OC	7.3µM	x	x	8.2µM	n	n
CN(C)c1ccc(/C=C/c2ccnc3ccccc23)cc1	u	n	x	16µM	x	n
